Source: ChEMBL document CHEMBL3988442, “University of Dundee, Small-Polar-MMV Screening Library” (2021)
Where “and” joins values, the source holds several entries; their conditions need not be identical. Identical values can stand only once. Hit rate of the full screen: of about 34,000 compounds, about 290 (0.85%) showed an effect of 50% or more. The list comes from a sample in which strong results are over-represented; it also holds similar structures and randomly drawn compounds.

Tested on: Plasmodium falciparum
Assay: Plasmodium falciparum sporozoite viability assay
Assay type: functional, organism-based
Design: scale not given: in the data most compounds retested in dose-response had high values

Compound | Percent Effect (10 mM as filed; unlikely as a test dose) | Percent Effect [%]
CN(C)c1ncccc1CNS(=O)(=O)c1ccc(F)cc1F |  | 5.626
c1csc(-c2nc(CN3CCOC(Cn4cccn4)C3)cs2)c1 (stereo not drawn) |  | 3.015
CNS(=O)(=O)c1ccc(C(=O)N2CCCCC2c2ccc(C)cc2)o1 (stereo not drawn) |  | -0.2417
Cc1ccc(S(=O)(=O)NC(=O)c2c(C)noc2C(C)C)cc1C |  | -15.45
CC(=O)N1Cc2ccccc2C[C@H]1C(=O)Nc1ccccn1 | 80.79% and 67.33% | 
CCCNC(=O)Cn1nc(C(C)C)c2cnn(C(C)(C)C)c2c1=O |  | -2.007
Cn1c(-c2cc3n(n2)CCCN(CC(=O)O)C3)nc2ccccc21 | 91.97% and 88.48% | 
Cc1nn(C)cc1C(=O)N1CCC(C(=O)c2nc3ccccc3s2)CC1 |  | 4.427
CCCOc1cccc(OCc2ccon2)c1 |  | -14.79
CCCNC(=O)c1ncn2c1CN(CC(C)C)S(=O)(=O)c1ccccc1-2 |  | 20.71
CCn1cc(NC(=O)NCC(c2ccc(OC)cc2)N(C)C)cn1 (stereo not drawn) | 43.93% and 35.12% and 56.29% | 
CC(=O)N[C@H]1CCO[C@@H](c2cccc(NC(=O)C(C)(C)C)c2)C1 | 12.38% and 11.09% and 3.549% | 
O=C(Cn1cnc2cc3c(cc21)OCCCO3)NC1CCCCC1 | 58.19% and 56.08% and 47.01% | 
Cc1ccc(CC(=O)N2CCN(c3nccs3)CC2)s1 |  | 2.447
Cc1occc1C(=O)N1CCCN(Cc2nccn2C(C)C)CC1 |  | 16.64
COc1ccc2cc(C3CN(C(=O)N(C)C)CCO3)ccc2c1 (stereo not drawn) | 102.8% and 105.3% and 102% | 
COc1ccc2cc(C3CN(C(=O)C4CCOCC4)CCO3)ccc2c1 (stereo not drawn) | 90.24% and 38% and 72.69% | 
CCc1ccc(C(=O)Nc2cccc(CN3CCCC3C(N)=O)c2)cc1 (stereo not drawn) |  | -39.95
Cc1nc(CN2CCC3(CC2)NC(=O)CC3c2cccnc2)cs1 (stereo not drawn) |  | -8.123
Cc1nnc2n1CCN(C(=O)c1cc(C)n(-c3cccnc3)c1C)C2 | -3.499% and -16.38% and -11.58% | 
CCOc1ccnc(N[C@@H](Cc2ccccc2)C(N)=O)n1 |  | 0.8772
CN(C)CCN(C)c1cc(N2CCN(c3ccccn3)CC2)ncn1 |  | -8.534
N#Cc1c(SCCN2CCCCC2)sc2c(O)cc(O)nc12 |  | 19.81
Cc1cc(C)n(CC2CCCCN2CC(=O)NC2CCOCC2)n1 (stereo not drawn) |  | 14.15

Compound | Percent Effect (10 mM as filed; unlikely as a test dose) | Percent Effect [%]
O=C(O)[C@@H]1CN(C(=O)CC2CCCC2)C[C@H]1c1ccc(F)cc1 |  | 4.737
CN(Cc1nnc(-c2ccco2)o1)Cc1nc2c(s1)CCCC2 | -11.23% and -0.3712% and 0.4353% | 
CN(C)CCOCC1CN(Cc2ccc(F)cc2)Cc2nnn(C)c21.O=C(O)C(F)(F)F.O=C(O)C(F)(F)F (stereo not drawn) |  | 3.947
Cc1cnn(CC2CCCCN2Cc2nc(N)c3ccccc3n2)c1 (stereo not drawn) | 41.2% and 50.14% and 52.23% | 
Cc1ccc(-c2nccn2-c2ccc(OC3CCN(C)CC3)cc2)o1 | 49.42% and 35.94% | 
CCc1ccc(C(=O)O)cc1S(=O)(=O)Nc1ccc(F)c(C#N)c1 |  | 9.76
O=C(Cn1cnc2cc3c(cc21)OCCCO3)NCCc1ccccc1 | 3.571% and -13.25% and -3.678% | 
Cc1noc(C)c1CN(C)C(=O)NC1CCCN(S(C)(=O)=O)C1 (stereo not drawn) |  | 9.671
CC(=O)N1CCCC1(C)c1nc(C)no1 (stereo not drawn) |  | 0.7282
CC(=O)N1CCCC(C(=O)c2cnn(-c3ccc(F)cc3)c2N)C1 (stereo not drawn) | 27.98% and 70.48% and 45.02% | 
O=C(Nc1ccccc1F)c1nn(C2CCS(=O)(=O)C2)c2c1CCCC2 (stereo not drawn) | 38.15% and 35.56% | 
CC1=N[C@@]2(CC[C@@H]3CN(C(=O)NCCc4ccccc4)C[C@@H]32)C(=O)N1 |  | 2.735
CC(C)NC(=O)c1csc(NC2CC2)n1 |  | -5.904
CC(CCc1ccccc1)N1CCC(C(=O)Nc2cnccn2)CC1 (stereo not drawn) |  | -2.997
CN1CCC(c2cnc(NCc3nccn3C)cn2)CC1 | 45.14% and 64.85% and 67.7% | 
NC(=O)CN1CCC2(CC1)CC(=O)c1ccc3ccccc3c1O2 | 14.56% and 23.77% and 28.36% | 
Cc1nnc(CN(C)Cc2nc3c(s2)CCCC3)o1 | 69.64% and 55.12% and 51.62% | 
Cc1cnccc1-n1nc(C(C)C)nc1CCN(C)S(C)(=O)=O | -20.65% and -22.07% | 
Cc1nccc(C(=O)N2CCCC(c3cc(C(F)(F)F)[nH]n3)C2)n1 (stereo not drawn) |  | 8.419
O=C(O)CCNC(=O)N1CCc2c([nH]c3ccc(Cl)cc23)C1 | -34.22% and -28.29% | 
Cc1ccc(CN2C[C@@H]3COC[C@H](C(=O)N4CCCCO4)[C@@H]3C2)o1.O=C(O)C(F)(F)F | -11.42% and -12.39% and -13.97% | 
Cc1ccc(CN2CC[C@@H]3[C@@H](CO[C@H]3CN3CCN(C)CC3)C2)s1.O=C(O)C(F)(F)F.O=C(O)C(F)(F)F.O=C(O)C(F)(F)F |  | 10.79
Fc1ccc(-c2noc([C@@H]3Cc4nc[nH]c4CN3)n2)cc1 | 27.52% and 35.27% | 
Cc1[nH]ccc1C(=O)Nc1cccc(CN2CCC(O)CC2)c1 |  | 11.84

Compound | Percent Effect (10 mM as filed; unlikely as a test dose) | Percent Effect [%]
Cl.NC[C@H]1CC[C@H](c2c(C(N)=O)sc3ccccc32)CC1 |  | -7.353
Cc1cn2c(n1)C(CNCc1cccc3c1OCO3)CCC2 (stereo not drawn) |  | 10.56
CC(C)C[C@H](N)COc1cccc(F)c1Oc1cccc(Cl)c1 |  | 0.9974
Cc1ccccc1OC1CCN(S(=O)(=O)c2c(C)n[nH]c2C)CC1 |  | 0.8951
CN(C)CC(C)(O)CNC(=O)Nc1sc2ccccc2c1Cl (stereo not drawn) | 52.95% and 62.95% and 63.37% | 
Cl.OC1(c2ccc(F)cc2)CCN(Cc2ccccc2N2CCCC2)CC1 |  | 10.2
CC(=O)NC1CCCN(C(=O)Nc2cccnc2-n2cccn2)C1 (stereo not drawn) |  | -4.732
Cc1nn2c(N3CCC(O)CC3)cc(-c3ccccc3)nc2c1C |  | -9.448
CCCC(C)C(=O)NCc1cn2cc(Br)ccc2n1 (stereo not drawn) |  | -3.946
CCn1ncc2c1CCCC2NCc1cscn1 (stereo not drawn) | -18.21% and -26.49% | 
Cc1nc(C2CN(C)CCO2)cc(N2CCSCC2)n1 (stereo not drawn) |  | -0.8223
CC(Cn1cccn1)NC(=O)NCCc1cccs1 (stereo not drawn) |  | -5.389
COC(=O)CSCc1noc(-c2ccc(C)cc2)n1 | 97.51% and 95.63% | 
O=C(c1[nH]nc(C2CC2)c1Cl)N1CCN(C2CC2)C(=O)C1 | 67.53% and 69.62% | 
Cc1ccc(S(=O)(=O)N2CCN(Cc3ccncc3)CC2)c(Cl)c1 |  | -1.432
CCC(=O)N1CCCC(C(=O)c2cnn(-c3ccc(F)cc3)c2N)C1 (stereo not drawn) | 46.01% and 80.8% and 57.02% | 
c1cc(-c2noc(CN3CCc4c(ncn4C4CC4)C3)n2)cs1 | 83.48% and 80.24% | 
Cc1ccc(NC2CCN(C(=O)c3cnn(C(C)(C)C)c3)CC2)nn1 |  | -0.1023
COc1cc(CNCC(C)O)cc(Cl)c1OCc1ccc(C)cc1.Cl (stereo not drawn) |  | -5.385
CN1CC(=O)N(c2cccc(F)c2)CC12CCN(CC1CC1)C2.O=C(O)C(F)(F)F.O=C(O)C(F)(F)F (stereo not drawn) |  | -25.37
CCN1CC[C@@H]2OC[C@H](C(=O)NCc3cccs3)C[C@@H]2C1 |  | 18.4
c1cc(-c2noc([C@@H]3Cc4nc[nH]c4CN3)n2)ccn1 | -0.1591% and 11.18% | 
c1cncc(CN2CCCC3(COCCN(c4cncnc4)C3)C2)c1 (stereo not drawn) |  | -1.976
CCn1cc(NC(=O)NCC(c2cccc(OC)c2)N(C)C)cn1 (stereo not drawn) | 18.25% and 14.26% and 26.58% | 

Compound | Percent Effect (10 mM as filed; unlikely as a test dose) | Percent Effect [%]
CN1CCC(CCc2ccnc(Nc3cnccn3)c2)CC1 |  | -4.215
Cn1nc(C2CNCCO2)cc1CCOc1ccc(C(F)(F)F)cc1 (stereo not drawn) |  | 8.847
COc1ncccc1NC(=O)C1CC1 |  | 5.184
CC(=O)N[C@H]1CCO[C@@H](c2cccc(NC(=O)c3cccc(F)c3)c2)C1 | 55.02% and 42.93% and 54.57% | 
CCn1cc(CN2CCCN(C(=O)c3ccccc3OC)CC2)cn1 |  | 5.544
COCCN1CCN(C(C)C(=O)Nc2ccnn2C(C)C)CC1 (stereo not drawn) |  | -4.51
CCOC(=O)CSc1ccc(-c2nc(CC)no2)cn1 | 40.67% and 46.73% | 
CN(Cc1noc(C2CC2)n1)C1CCN(Cc2ccccc2C#N)C1 (stereo not drawn) |  | 5.942
Cc1cc(OCC(=O)N2CCCC(c3noc(C(C)C)n3)C2)no1 (stereo not drawn) |  | 2.432
O=C1NC(=O)c2c3c(nc(O)c21)CCCC3 | -19.04% and -16.96% and 3.732% | 
CCc1ocnc1C(=O)N1CCCC1c1noc(C(C)C)n1 (stereo not drawn) |  | -5.615
c1cc(N2CCOCC(Cc3ccc4[nH]ccc4c3)C2)ncn1 (stereo not drawn) |  | 5.765
CCn1cc(NC(=O)NCCN2CCCc3ccccc32)cn1 |  | -384.2
CNc1cncc(C2CCCN2S(=O)(=O)c2ccccc2F)n1 (stereo not drawn) |  | 7.397
COc1c(CNC(c2ccccc2)c2nccn2C)c(C)nn1C (stereo not drawn) |  | 11.35
CCN1CCN(C(C)CNC(=O)Nc2nnc(C)s2)CC1 (stereo not drawn) |  | -9.257
CC(NCC(=O)NCC(=O)Nc1ccc(F)cc1)c1cccs1 (stereo not drawn) |  | 0.1791
COc1cccc(C(=O)Nc2ccc(OC3CCN(C)CC3)cc2)c1 | 24.26% and 49.56% and 59.7% | 
O=C(O)C(F)(F)F.O=C1COC2(CCN(Cc3ccoc3)CC2)CN1c1ccsc1 |  | -2.422
COCc1noc(-c2ccc(N3CCCC3c3ccc(F)cc3)nc2)n1 (stereo not drawn) |  | -8.49
CN1CCN(c2cc(CNC(=O)c3ccsc3)ccn2)CC1 |  | 4.114
